Measurements reported in PubChem BioAssay AID588342 (National Center for Advancing Translational Sciences (NCATS), 2011).
Among all 360,000 compounds or so, about 25,000 (6.9%) were called active. Another 9% or so got no clear call; they are omitted. This excerpt belongs to a sample that is enriched for actives. Values without a mark were called inactive. Calls follow the shape of the dose curve; as a rule, active = well fitted inhibition curve with a large enough effect; inconclusive = small, poorly fitted or top-dose-only effect; inactive = flat fitted curve, though single readings scatter.

biological target: Luciferin 4-monooxygenase (Photinus pyralis) (UniProt P08659); test: qHTS profiling assay for firefly luciferase inhibitor/activator using purifed enzyme and Km concentrations of substrates (counterscreen for miR-21 project); conditions: purified FLuc, luminescence inhibition; series mostly up to 57.5 µM; activity change, negative = inhibition: at the top concentration; also: nearly all actives have a fitted effect of over 55% in size;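 as to activity change, negative = inhibition: plate controls were vehicle for no effect and reference inhibitor for full effect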
In short: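 Purified P. pyralis luciferase (10nM final) with 10uM D-luciferin and 10uM ATP (Km levels) in 50mM Tris acetate pH 7.5, 10mM Mg acetate, 0.01% Tween-20, 0.05% BSA; qHTS 6-point titration, ~60 µM downward; luminescence read.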
Potency is read from the fitted curve at half-maximal effect.

Luciferin 4-monooxygenase (Photinus pyralis), sequence (P08659 whole entry, looked up): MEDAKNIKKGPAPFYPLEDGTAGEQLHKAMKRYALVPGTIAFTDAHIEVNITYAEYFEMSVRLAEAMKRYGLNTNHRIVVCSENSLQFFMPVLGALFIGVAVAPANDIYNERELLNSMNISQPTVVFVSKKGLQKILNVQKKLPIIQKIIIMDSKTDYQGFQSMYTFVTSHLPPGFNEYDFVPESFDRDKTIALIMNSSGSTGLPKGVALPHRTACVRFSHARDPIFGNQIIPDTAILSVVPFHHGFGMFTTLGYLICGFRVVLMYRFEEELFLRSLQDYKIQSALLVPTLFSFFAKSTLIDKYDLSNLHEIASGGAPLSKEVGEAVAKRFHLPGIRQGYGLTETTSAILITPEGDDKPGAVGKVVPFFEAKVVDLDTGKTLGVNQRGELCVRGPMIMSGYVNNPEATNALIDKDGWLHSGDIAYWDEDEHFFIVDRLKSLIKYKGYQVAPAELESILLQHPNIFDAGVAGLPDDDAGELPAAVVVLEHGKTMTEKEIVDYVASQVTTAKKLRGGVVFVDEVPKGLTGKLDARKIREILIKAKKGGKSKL

Row | Compound | Potency | activity change, negative = inhibition [%]
1 | COc1ccc(C(=O)Nc2sc(C)c(C)c2CN2CCOCC2)cc1 | 23.9 µM (active) | –
2 | CCN(C(=O)CSc1nc(N)cc(=O)[nH]1)C1CCS(=O)(=O)C1 (centres undefined) | – | -2.15
3 | CCOCCCNc1c(CC)c(C)c(C#N)c2nc3ccccc3n12 | – | 0.35
4 | CCS(=O)(=O)C1=NSC2=NC(=O)/C(=C\c3ccc(OS(=O)(=O)c4ccccc4)cc3)C(=N)N21 | – | -9.36
5 | CC(=O)Nc1ccc(NC(=O)CSc2ncnc3c2cnn3Cc2ccccc2)cc1 | – | -2.73
6 | O=C(Nc1ccncc1)c1cc(-c2ccccn2)nc2ccc(Br)cc12 | – | -3.8
7 | Cc1cccc(-n2ncc(C(=O)N3CCc4ccccc4C3)c2C2CCN(C(=O)OC(C)(C)C)CC2)c1 | – | -6.87
8 | C(=N\Nc1ccc2ccccc2n1)/c1ccc2c(c1)OCO2 | 0.19 µM (active) | –
9 | COCCCNC(=S)N(CCN(C)C)Cc1cc2cc3c(cc2[nH]c1=O)OCCO3 | – | -3.26
10 | COC1=C/C(=C/c2c(N)n3nc(CC(=O)N4CCOCC4)sc3nc2=O)C=CC1=O | – | -7.53
11 | COc1cccc(N(CC(=O)NC2CCCC2)C(=O)Cn2nnc(-c3ccc(C)o3)n2)c1 | – | 6.13
12 | Cc1ccc(OCC(=O)Nc2ccc(Cl)c(-c3nc4ccccc4[nH]3)c2)cc1C | – | -14.1
13 | O=C(CSCc1cnn(-c2ccccc2)c1-n1cccc1)NCc1ccc(Cl)cc1 | – | -4.45
14 | CC(=O)c1c(C)n(S(=O)(=O)c2ccc(Cl)cc2)c2ccc(NS(=O)(=O)c3ccc(Cl)cc3)cc12 | – | 0.804
15 | Cc1ccc(NC(=O)COc2ccc(/C=C3/NC(=O)NC3=O)cc2)cc1 | – | -5.63
16 | O=S(=O)(NCc1ccccc1Br)c1ccccc1Br | – | -13.2
17 | CCn1c(SCC(=O)Nc2nc3ccc(OC)cc3s2)nnc1-c1ccoc1C | 10.7 µM (active) | –
18 | O=C(COC(=O)/C=C/c1cccs1)NC1CCCCC1 | – | 0.481
19 | Cc1nc(-c2ccccc2)sc1-c1nnc(C2CC2)o1 | 15.1 µM (active) | –
20 | CC(C)(C)NC(=O)CSc1nnc(NC(=O)CCc2ccccc2)s1 | – | -2.69
21 | CCN1C(=O)c2ccccc2Sc2ccc(NC(=O)Cc3ccc(OC)cc3)cc21 | – | -6.99
22 | COc1ccc(Cn2c(=O)c3oc4ccccc4c3n(CC(=O)Nc3ccc(F)cc3F)c2=O)cc1 | – | 1.11
23 | COc1cccc(-n2c(=O)c3c(C)c(C(=O)N(C)C)sc3n(Cc3cccc(C)c3)c2=O)c1 | – | -3.37
24 | O=C(CSc1nnc(N2CCOCC2)n1-c1cccc(F)c1)N1CCN(c2ccccn2)CC1 | – | 1.86
25 | CCS(=O)(=O)Nc1cccc(-c2cc(-c3ccccc3)c3cc(C)ccc3n2)c1 | – | -1.35
26 | CSc1nnc(NC(=O)c2nc(S(=O)(=O)Cc3ccc(C)cc3)ncc2Cl)s1 | – | 3.37

Row | Compound | Potency | activity change, negative = inhibition [%]
27 | CCn1ccnc1CN(C)C(=O)c1cc(COc2ccc(-n3cncn3)cc2)on1 | – | 0.919
28 | CCOC(=O)c1c(C)oc2nc(C)nc(Nc3ccc(CC)cc3)c12 | – | -5.35
29 | C=CCN(C(=O)Nc1ccc2c(c1)nc(C)n2C)c1ccccc1 | 15.1 µM (active) | –
30 | Clc1ccc(CSc2nnc(/C=C/c3ccccc3)o2)c(Cl)c1 | – | 7.83
31 | Cc1ccc(S(=O)(=O)NCCc2nnc3ccc(SCc4cccnc4)nn23)cc1 | – | -0.515
32 | Cc1ccc(S(=O)(=O)CC(=O)Nc2nnc(C)s2)cc1 | – | 0.491
33 | O=C(CCN1C(=O)c2ccccc2C1=O)NCCCn1ccnc1 | – | 0.843
34 | COc1cc(SC)ccc1C(=O)Nc1nc(C)cs1 | 0.0757 µM (active) | –
35 | CC(=O)c1ccc(NC(=O)CSc2nc(-c3ccccc3F)nc3c2c(=O)n(C)c(=O)n3C)cc1 | – | 4.57
36 | Oc1cccc(/C=N/Nc2ccc(Cl)nn2)c1O | 8.49 µM (active) | –
37 | c1ccc(-c2nnc(SCc3nc4ccccc4[nH]3)o2)cc1 | – | 1.85
38 | C=CCn1c(SCc2c(C)noc2C)nc2sc3c(c2c1=O)CCC(C)C3 (centres undefined) | – | 5.75
39 | O=C(Nc1ccc2c(c1)OCCO2)C1CCCC1 | 9.53 µM (active) | –
40 | COc1cccc(Nc2nnc(SCC(=O)N3CC(C)OC(C)C3)s2)c1 (centres undefined) | 21.3 µM (active) | –
41 | CCN(CC)S(=O)(=O)c1ccc(N2CCOCC2)c(NC(=O)c2ccc(=O)n(C)n2)c1 | – | 4.37
42 | CCC(C)NC(=O)CCCc1ccccc1 (centres undefined) | – | -14.1
43 | CN(Cc1ccccc1)c1nc2c(c(=O)[nH]c(=O)n2C)n1CCSc1nc2ccccc2[nH]1 | – | -0.398
44 | Cc1ccccc1CN(c1ccc(C(=O)NCC2CCCO2)cc1)S(C)(=O)=O (centres undefined) | – | -0.433
45 | COc1cccc(NC(=O)CN(C)C(=O)CSCc2nc3scc(-c4cccs4)c3c(=O)[nH]2)c1 | – | -4.25
46 | COc1ccc(N2CCN(C(=O)c3c(C)oc4nc(C)nc(N5CCCC5)c34)CC2)cc1 | – | 6.34
47 | CCCOc1ccc(C(=O)Nc2ccc3oc(-c4cccc(Cl)c4Cl)nc3c2)cc1 | – | -4.27
48 | CCOc1ccc(S(=O)(=O)c2cn(Cc3ccccc3)c3ccc(OCC)cc3c2=O)cc1 | – | 0.46
49 | CC(C)(C)c1ccc(SCCc2ccncc2)cc1 | 26.9 µM (active) | –
50 | CCCn1c(C(O)c2ccc(OCC)cc2)nc2ccccc21 (centres undefined) | – | 4.37
51 | CS(=O)(=O)c1ccc(-c2nnc(NC(=O)c3ccc4c(c3)OCCO4)o2)cc1 | – | -2.9
52 | CCOc1ccc(OCc2cccc(C(=O)N(CC)CC)c2)cc1 | 1.2 µM (active) | –

Row | Compound | Potency | activity change, negative = inhibition [%]
53 | CSc1ccc(NC(=O)/C=C/C(=O)O)cc1 | – | -17.2
54 | Cc1cccc(-n2c(C)cc(/C=N\NC(=O)c3cccs3)c2C)c1 | 1.2 µM (active) | –
55 | CN(C)CCN=c1cc(-c2ccccc2)oc2ccc(Cl)cc12 | 6.01 µM (active) | –
56 | CC(Sc1ncnc2c1cnn2-c1ccccc1)C(=O)Nc1ccc(N2CCOCC2)cc1 (centres undefined) | – | -13.5
57 | CCS(=O)(=O)C1=NSC2=NC(=O)/C(=C\c3cc(C)n(-c4cccc(OC)c4)c3C)C(=N)N21 | 6.75 µM (active) | –
58 | O=C(NCc1cccs1)C1CCN(S(=O)(=O)c2ccc(Cl)cc2)CC1 | – | 1.13
59 | COc1ccc(OCCCn2c(C)nc3cc(C)c(C)cc32)cc1 | – | -1.58
60 | COC(=O)c1ccc(NC(=O)c2cccc3c2C(=O)N(C2CCCCC2)C3)cc1 | – | 0.21
61 | Cc1ccc(C(=O)Nc2ccc(NC(=O)c3cccs3)cc2)c(C)c1 | – | 0.511
62 | COc1ccc(CCNC(=O)c2ccccc2OCc2ccccc2)cc1 | – | -12.9
63 | COCCCNC(=O)c1ccc(CNS(=O)(=O)c2ccc(NC(C)=O)cc2)cc1 | 16.9 µM (active) | –
64 | COc1ccc(C(=O)O/N=C(\N)c2ccccn2)cc1[N+](=O)[O-] | 12 µM (active) | –
65 | Fc1ccc2[nH]c3c(N4CCN(Cc5ccc6c(c5)OCO6)CC4)ncnc3c2c1 | – | -1.87
66 | Cc1ccc(C(C)C)c(OCCSc2nc3ccccc3n2CC(=O)O)c1 | – | -0.728
67 | Cc1ccc(S(=O)(=O)N2CCC(C(=O)Nc3cc(C)ccc3C)CC2)cc1 | – | -1.47
68 | O=C(NCc1ccco1)c1nn2cccnc2c1Cl | – | -9.49
69 | COc1ccc(Cl)cc1NC(=O)c1sc2nc3c(cc2c1N)CN(C)CC3 | – | -1.38
70 | O=C(Nc1cccc2cccnc12)c1cccc(N2C(=O)CCC2=O)c1 | 13.5 µM (active) | –
71 | Cc1oc2ncnc(N3CCCCC3)c2c1C(=O)N1CCN(c2cccc(Cl)c2)CC1 | inactive | –
72 | CCn1nccc1C(=O)Nc1ccc(Cl)c(Cl)c1 | 21.3 µM (active) | –
73 | Cc1cc(OCC(=O)NCC2(N(C)C)CCCCC2)cc(C)c1Cl | – | -0.865
74 | O=C(Cn1cnc2c(oc3ccccc32)c1=O)Nc1ccc(OC(F)(F)F)cc1 | – | 1.89
75 | CCS(=O)(=O)N1CCc2cc(C(=O)N3CCN(c4ccccc4OC)CC3)ccc21 | – | -4.59
76 | NS(=O)(=O)c1ccc(NC(=O)C(=O)Nc2ccc3nc4n(c(=O)c3c2)CCCCC4)cc1 | – | 1.12
77 | COc1ccc(Cl)cc1NC(=O)CSc1nc2ccccc2c2nc(-c3ccccc3)nn12 | – | -0.248
78 | CC(NC(=O)c1ccc(S(=O)(=O)Nc2ccccc2)cc1)c1ccc(S(N)(=O)=O)cc1 (centres undefined) | – | 0.247

Row | Compound | Potency | activity change, negative = inhibition [%]
79 | Cc1cccc(N2CCN(C3=C(c4ccccc4)C(=O)c4ccccc43)CC2)c1C | – | -7.51
80 | CC(C)CNS(=O)(=O)c1ccc(C(=O)Nc2ccc3c(c2)OCO3)cc1 | – | 0.691
81 | CCCCN(CCCNC(=O)c1cc(Nc2ccccc2OC)nc2ccccc12)c1ccccc1 | – | -5.87
82 | CCCCCn1c(=O)[nH]c2cc(C(=O)NCCCN3CCCCC3C)ccc2c1=O (centres undefined) | – | 2.1
83 | C/C(=N\NC(=O)CCn1nc(C)cc1C)C(C)(C)C | – | -0.213
84 | CCCn1c(=O)c(-c2ccccc2)c(O)c2ccccc21 | – | 3.5
85 | Cc1cc(NC(=O)c2cnn3cccnc23)n(-c2ccccc2)n1 | – | 3.79
86 | Cc1cnc(NC(=O)c2ccc(Cl)nc2)s1 | 12 µM (active) | –
87 | CC1CCc2c(sc3c2C2=NS(=O)(=O)CCN2C=N3)C1 (centres undefined) | – | -12.8
88 | Cc1sc2ncnc(N3CCC(C(=O)Nc4ccc(F)cc4Cl)CC3)c2c1C | – | 1.82
89 | CCOc1ccc(CCNC(=O)c2ccc3c(c2)sc2nc(-c4ccc(F)cc4)cn23)cc1OCC | – | -8.52
90 | CCCSc1ncc(Cl)c(C(=O)Nc2c(C(=O)Nc3ccccc3)oc3ccccc23)n1 | – | -1.02
91 | COc1ccc2c(C)c(CCC(=O)NCc3ccc(OC)c(OC)c3)c(=O)oc2c1 | – | -2.04
92 | COc1cc(C(=O)NCCS(=O)(=O)N2CCN(c3ccccc3)CC2)cc(OC)c1OC | – | -2.54
93 | CCN(C(=O)COC(=O)c1c(C)nn(-c2ccccc2)c1Cl)c1c(N)n(Cc2ccccc2)c(=O)[nH]c1=O | – | -0.736
94 | Cn1cccc1/C=N/NC(=O)CNc1cccc2ccccc12 | – | -17
95 | Cc1noc(C)c1-c1ccc2ncnc(NC(C)c3ccco3)c2c1 (centres undefined) | – | 1.6
96 | CCCN(C(=O)Cn1ncc2c([nH]c3ccc(C)cc32)c1=O)c1ccccc1C | – | -6.95
97 | COc1ccc(C2COC(=O)C2=N)c(NC(=O)c2ccccc2)c1 (centres undefined) | – | 4.01
98 | CCC1C/C(=C/c2cccs2)C(=O)/C(=C/c2cccs2)C1 (centres undefined) | – | -0.238
99 | O=C(Cn1c(-c2cncs2)nc2ccccc21)NC1CCCC1 | – | 2.57
100 | Cc1ccc(OCCSc2nc3ccc(NC(=O)COc4ccc(C)cc4)cc3s2)cc1 | – | 1.87
101 | COc1ccccc1CNC(=O)c1ccc(-n2c(C)cc3c2CCCC3)cc1 | – | -0.838
102 | COc1ccc(-c2cc(-c3ccccc3)nc3c2COc2ccc(Cl)cc2-3)cc1 | – | -0.771
103 | COc1ccccc1CNC(=O)CCn1c(=O)c2ccccc2n(CC(=O)Nc2ccc(Br)cc2F)c1=O | – | -1.36
104 | Cc1nc2c(c(C)nn2-c2ccccc2)c(C)c1CCC(=O)NCCc1ccc(Cl)cc1 | – | -20.7
